# Screen size: about 52,000 compounds; about 4,300 (8.3%) were called active. This is one part of a sample in which actives are shown more often than they occur. A number with no mark means an inactive call. Cut-off read from the data, not from the text of the source: active = survival mostly below about 52% (no sharp cut-off); inactive = mostly above about 56%.
# System: DeltatarO mutant
# Experiment: growth inhibition of S. aureus wild type versus tarO mutant, primary screen, teichoic acid synthesis inhibitors, RN4220, OD600 (AID 463173)
# Conditions: OD600, 18 h, stronger effect = lower value, screened at 18.75 µg/mL (by protocol)
row,Compound,survival
1,Cc1cc(C)cc(NC(=O)C(C)N2Cc3ccccc3C2=O)c1 (stereo not given),91%
2,Cc1noc(C)c1S(=O)(=O)Nc1ccc(C(=O)Nc2ccc(C(C)C)cc2)cc1,52% (active)
3,CCOC(=O)CC1c2cc(OCC)c(OCC)cc2CCN1C(=O)Nc1cccc(Cl)c1 (stereo not given),41% (active)
4,COc1ccc(NC(=O)CCCN2C(=O)C(c3ccccc3)Oc3cccnc32)c(OC)c1 (stereo not given),81%
5,Cc1ccc(NC(=O)CCN2C(=O)c3ccccc3Sc3ncccc32)cc1,66%
6,COc1ccccc1NC(=O)CSc1nnc(NC(=O)Nc2ccc(C)cc2)s1,58%
7,O=C(c1ccc2c(c1)N(Cc1ccccc1)C(=O)c1ccccc1S2(=O)=O)N1CCc2ccccc21,81%
8,COc1cccc(NC(=O)Cn2c(=O)n(CC(=O)NCCc3ccccc3)c(=O)c3sccc32)c1,45% (active)
9,CN1C(C(=O)Nc2cccc(O)c2)=CC(c2cccs2)=NS1(=O)=O,87%
10,Cc1cc(C)c(C#N)c(N2CCN(c3cccc(C)c3C)CC2)n1,106%
11,CCOC(=O)c1ccc(NC(=O)CSc2c(C(C)C)cnc3c2c(=O)n(C)c(=O)n3C)cc1,107%
12,CC1=C(C(=O)NCc2ccccc2Cl)C2(CCCCCC2)OC1=O,49%
13,COc1ccc(CCNc2oc(COc3ccc(Cl)cc3)nc2C#N)cc1OC,74%
14,O=C(CCn1c(=O)c2cccn2c2cccnc21)N1CCN(c2ccc(Cl)cc2)CC1,53%
15,COC(=O)c1cc(-c2cc(OC)c(OC)c(OC)c2)no1,99%
16,COc1cccc(-n2c(SCC(=O)Nc3cccc(Cl)c3)nc3c(oc4ccccc43)c2=O)c1,85%
17,CCOc1ccc(CNC(=O)CSc2nnc(C)c3c(C)n(-c4ccccc4)nc23)cc1,82%
18,O=C(NCc1ccccc1)c1c2c(nc3ccccc13)C(=O)N(C1CCCCC1)C2,69%
19,CCN(CC)c1nn2c(=O)c(C(=O)NCCc3cccc(C)c3)cnc2s1,73%
20,COc1ccc(-n2nc3cc(C)c(NC(=O)Cc4ccc(Cl)cc4)cc3n2)cc1,56%
21,Cc1c(CN(C)C(=O)c2cc(-c3ccccc3)nc3ccc(Br)cc23)cnn1C,30% (active)
22,Cc1nc(C)c(-c2csc(NCc3ccccc3)n2)s1,65% (active)
23,COC(=O)c1ccc(CSc2nc3c(c(=O)[nH]2)CCC3)cc1,85%

row,Compound,survival
1,CN1CCc2c(sc(N)c2C(=O)O)C1,80%
2,CCOC(=O)c1cc2c(=O)n3ccccc3nc2n(Cc2ccco2)c1=NC(=O)c1ccc(C)c(C)c1,34% (active)
3,CCCCNC(=O)c1ccc2c(c1)N(Cc1ccc(F)cc1)C(=O)c1ccccc1S2=O (stereo not given),65%
4,Cc1ccc(N2CCN(c3nc4ccccc4n4nnnc34)CC2)c(C)c1,105%
5,Cc1ccc(NC(=O)Cn2nc(-c3ccncc3)ccc2=O)cc1Cl,120%
6,CCOC(=O)c1cc2c(=O)n3ccccc3nc2n(CC(C)C)c1=NC(=O)c1c(-c2c(F)cccc2Cl)noc1C,165%
7,COc1ccc(-c2nc3ccccc3s2)cc1NC(=O)c1ccc(C#N)cc1F,168%
8,COc1ccc(NC(=O)CCS(=O)(=O)c2cccc3nonc23)cc1Cl,68%
9,Cc1oc2ncn(C)c(=O)c2c1C(=O)NCc1ccc(Cl)cc1,84%
10,Cc1ccc2c(c1)c(=O)c1ccccc1n2CCCC(=O)Nc1ccc(F)cc1F,49% (active)
11,O=C(NCCc1nc2ccccc2[nH]1)c1ccc(F)cc1,81%
12,CCOC(=O)C1CCCN(C(=O)c2ccc3c(c2)N(Cc2cccc(Cl)c2)C(=O)c2ccccc2S3(=O)=O)C1 (stereo not given),64%
13,COc1cc(CN(C(=O)c2ccccc2F)C2CCS(=O)(=O)C2)cc(OC)c1OC (stereo not given),46%
14,O=C(NCc1ccco1)c1ccccc1,67%
15,O=C(Cn1c(=O)c2cccn2c2ccccc21)NCc1ccccc1F,84%
16,O=C(Nc1onc2c1CCCC2)c1ccc(Cl)cc1,77%
17,Cc1ccc(NC(=O)c2c(C)oc3ncnc(N4CCCCC4)c23)c(C)c1,108%
18,CC(C)(C)c1ccc(-c2nc3cc(NC(=O)c4cc5ccccc5o4)ccc3o2)cc1,71%
19,COC(=O)c1ccc(Cl)cc1NC(=O)N(Cc1ccc(OC)cc1)C1CCN(C(C)=O)CC1,-5% (active)
20,Cc1ccc(NC(=O)C(Cc2ccccc2)NS(=O)(=O)c2cccc3nsnc23)c(C)c1 (stereo not given),125%
21,COCCN(C(=O)C1CC1)c1nnc(-c2cccc(C)c2)s1,98%
22,Cc1c(-c2cccc(NC(=O)Nc3ccc(Cl)cc3)c2)nc2ncccn12,-2% (active)
23,CCOC(=O)c1ccccc1NC(=O)CCOc1ccccc1,22% (active)

row,Compound,survival
1,CCOc1ccccc1NC(=O)Cn1nnc2sc3c(c2c1=O)CCC(C(C)(C)C)C3 (stereo not given),106%
2,CC(=O)c1cccc(NC(=O)c2cc(-c3ccc(Cl)s3)nc3ccccc23)c1,77%
3,Cc1ccccc1NC(=O)c1sc2nc(-c3ccncc3)ccc2c1N,39%
4,Cc1ccc2c(C)c(C(=O)N(Cc3ccc(N(C)C)cc3)Cc3ccco3)oc2c1C,87%
5,CCc1ccc(NC(=O)CN2C(=O)CCSc3ccccc32)cc1,86%
6,COc1cc(CNCCCSc2nnnn2C)cc(Br)c1OC,81%
7,Clc1cccc(-c2ccc(CNCCSc3nnnn3-c3ccccc3)o2)c1,30% (active)
8,CC(=O)c1ccc(NC(=O)Cn2cc(S(=O)(=O)Cc3cccc(Cl)c3)c3ccccc32)cc1,113%
9,O=C(CCSCc1cccc(Cl)c1)NCc1ccc(F)cc1Cl,102%
10,CCCCNC(=O)c1nn(-c2ccc(CC)cc2)nc1CO,41% (active)
11,CCOc1ccc(OCC)c(NC(=O)c2cc(-c3cccs3)nc3ccccc23)c1,85%
12,CC(C)C(=O)Nc1cccc(C(=O)Nc2nncs2)c1,87%
13,COc1cccc(C(=O)Nc2ccc(Cl)c(-c3nc4ccccc4[nH]3)c2)c1,68%
14,COc1cc(NC(=O)CSc2nc3nc(C)c(Cc4ccccc4)c(C)n3n2)cc(OC)c1OC,80%
15,Cc1cc(C)cc(NC(=O)CN2C(=O)c3ccccc3Sc3ccc(C(=O)N4CCOCC4)cc32)c1,89%
16,COc1cc(C(=O)Nc2nnc(S(=O)(=O)N(C)c3ccccc3)s2)cc(OC)c1OC,40% (active)
17,COc1ccc(C)cc1NC(=O)C1COc2ccccc2C1 (stereo not given),83%
18,O=C(O)Cn1nc(N2CCN(c3ccc(F)cc3)CC2)ccc1=O,84%
19,CCOC(=O)C1CCN(c2nc3c(S(=O)(=O)c4ccc(Br)cc4)nnn3c3ccsc23)CC1,76%
20,CCCCN(CCCC)CCNC(=O)CN1C(=O)CSc2ccc(S(=O)(=O)N3CCOCC3)cc21,92%
21,COc1ccc(Nc2ncc(C(=O)N3CCN(c4ccc(OC)cc4)CC3)c3ccccc23)cc1,74%
22,CCCn1c(N2CCN(Cc3ccc(Cl)cc3)CC2)nc2ccccc21,91%
23,COc1ccc2nc(-c3ccc(N)cc3)[nH]c2c1,58%

row,Compound,survival
1,CCSc1ncc(Cl)c(C(=O)N(Cc2ccccc2Cl)C2CCS(=O)(=O)C2)n1 (stereo not given),83%
2,COc1cc2nc(C3CCC3)n(N)c(=O)c2cc1OC,75%
3,O=C1Nc2ccc(S(=O)(=O)Nc3ccccc3O)c3cccc1c23,62%
4,CC(C)c1noc(-c2ccccc2OCC(=O)Nc2cccc([N+](=O)[O-])c2)n1,62%
5,COc1ccc(N2CCN(C(=O)CSc3c4c(nc5ccc(Cl)cc35)CCCC4)CC2)cc1,35% (active)
6,CCn1cnc2sc(C(=O)Nc3ccccc3)c(C)c2c1=O,87%
7,CNC(=S)N1C2CCC1CC(NC(=O)NC13CC4CC(CC(C4)C1)C3)C2 (stereo not given),79%
8,CCOc1ccccc1CN1CCc2nc(N3CCN(c4ccccc4F)CC3)ncc2C1,-4% (active)
9,CCOc1ccc(-n2c(SCC(=O)N3CCCC3)nc3c([nH]c4ccccc43)c2=O)cc1,98%
10,O=C(c1ccc2c(c1)C(=O)N(CCCO)C2=O)c1ccc2c(c1)C(=O)N(CCCO)C2=O,70%
11,CCOC(=O)c1cnc2c(C)cccc2c1Nc1ccc(OC(C)C)cc1,2% (active)
12,CC(=O)Nc1cc(-c2nc3ccccc3s2)ccc1C,83%
13,COc1ccc(OC)c(NC(=O)c2ccc3c(c2)c(C)c(C)n3Cc2ccc(F)cc2)c1,122%
14,Cc1oc2cc3oc(=O)c(CC(=O)N4CCCCC4)c(C)c3cc2c1C,73%
15,COc1cc(C2c3c(-c4cc(C)ccc4O)n[nH]c3C(=O)N2Cc2ccco2)cc(OC)c1OC (stereo not given),66%
16,CC(C)Sc1ncc(Cl)c(C(=O)Nc2ccc(S(=O)(=O)N3CCCCC3)cc2)n1,57%
17,CC(C)c1ccc(CN(Cc2ccco2)c2cnc(S(C)(=O)=O)nc2C(=O)Nc2ccccc2)cc1,44% (active)
18,CNc1oc(-c2ccc(COc3ccc(C)cc3)o2)nc1C#N,77%
19,CCCCOc1ccc(-c2cc3c(=O)n(CC(=O)Nc4ccc(Cl)cc4Cl)ccn3n2)cc1,133%
20,COc1ccccc1N(CC(=O)NCCSCc1ccccc1)S(C)(=O)=O,70%
21,CCc1nc2nc(C)cc(Nc3ccc(Br)cc3F)n2n1,128%
